Source: PubChem BioAssay
PGK inhibitor = T. brucei PGK inhibition. 380,000 compounds, 0.043% hits. PGK/GAPDH coupled, Kinase-Glo luminescence, 60 min. P07378. Potency, µM (series often up to 57.5 µM), inactives show at the top dose activity change, negative = inhibition, actives largely listed as inhibitors; also: % is scaled to controls: 0 for no effect and ±100 for the full control effect; nearly all actives have a fitted effect of over 60% in size
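Recombinant glycosomal PGK reaction used 1,3-bisphosphoglycerate generated in-well by GAPDH (100nM final) in 100mM TEA pH 7.6, 5mM MgCl2, 0.01% Tween-20. After 60 minutes at room temperature, ATP was read by Kinase-Glo Plus luminescence end-point.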
Pol kappa inh = DNA polymerase kappa (human) inhibition | Q9UBT6 | purified Pol kappa, fluorescent DNA synthesis assay, 10 min | Potency, µM (titrated, usually from 107 µM), for the others: at the top dose activity, negative = inhibition, actives largely listed as inhibitors | 400,000 compounds, 0.53% hits | AID 588579; also: % is scaled to controls: 0 for no effect and ±100 for the full control effect
Target sequence (Q9UBT6 whole entry, looked up): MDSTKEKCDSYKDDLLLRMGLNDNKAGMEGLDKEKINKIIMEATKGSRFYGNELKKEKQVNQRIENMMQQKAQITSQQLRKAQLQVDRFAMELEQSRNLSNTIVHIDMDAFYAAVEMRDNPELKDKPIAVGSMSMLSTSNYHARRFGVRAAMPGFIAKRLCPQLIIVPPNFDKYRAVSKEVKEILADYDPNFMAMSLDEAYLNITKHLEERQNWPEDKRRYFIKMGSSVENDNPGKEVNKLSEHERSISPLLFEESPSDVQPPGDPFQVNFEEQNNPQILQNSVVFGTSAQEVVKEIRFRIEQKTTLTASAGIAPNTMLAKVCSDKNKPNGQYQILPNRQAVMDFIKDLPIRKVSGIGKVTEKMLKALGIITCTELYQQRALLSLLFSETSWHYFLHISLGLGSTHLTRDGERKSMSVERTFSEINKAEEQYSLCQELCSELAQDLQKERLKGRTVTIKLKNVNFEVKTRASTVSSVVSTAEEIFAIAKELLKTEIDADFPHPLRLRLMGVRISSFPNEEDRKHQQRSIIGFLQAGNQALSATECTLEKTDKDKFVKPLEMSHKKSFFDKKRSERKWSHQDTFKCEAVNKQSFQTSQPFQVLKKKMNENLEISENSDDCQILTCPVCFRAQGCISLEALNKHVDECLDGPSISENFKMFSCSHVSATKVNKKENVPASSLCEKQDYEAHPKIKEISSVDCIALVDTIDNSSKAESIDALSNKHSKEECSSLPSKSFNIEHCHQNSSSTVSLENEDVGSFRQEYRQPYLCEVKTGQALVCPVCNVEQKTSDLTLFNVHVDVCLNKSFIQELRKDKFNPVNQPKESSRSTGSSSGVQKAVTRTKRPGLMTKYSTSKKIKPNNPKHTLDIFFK
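Kinetic fluorescence readout at 0 and 10 min followed reaction start with substrate at 50 nM final. Beforehand, enzyme (10 nM Pol kappa) stood 15 min with compound at room temperature; buffer-only wells were negative controls.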
POLH inh = blocks human DNA polymerase eta activity; 390,000 compounds, 1.2% hits; Q9Y253; recombinant Pol eta, fluorescent DNA replication assay; Potency, µM (doses to about 114 µM), without a hit: at the highest dose activity change, negative = inhibition, most hits filed as inhibitors; also: % is scaled to controls: 0 for no effect and ±100 for the full control effect
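Pol eta (10 nM) was preincubated with compounds for 15 min at room temperature, after which fluorescent replication substrate (50 nM final) was added to start the reaction. Fluorescence was read kinetically at 0 and 10 min.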
POLI inh = blocks human DNA polymerase iota activity; Potency, µM (top dose mostly 115 µM), for the others: at the top dose activity, negative = inhibition, usual class: inhibitors; Pol iota fluorescent replication assay, 10 min; 390,000 compounds, 1% hits
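Fluorescent replication assay read twice, at 0 min and 10 min after adding 50 nM (final) substrate. Enzyme (10 nM) and compounds were first incubated 15 min at room temperature; enzyme-free buffer wells were negative controls.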
Pol beta inh = DNA polymerase beta (human) inhibition; P06746; Pol beta primer extension/strand displacement, fluorescence kinetic; Potency, µM (series often up to 114 µM), without a hit: top-dose activity change, negative = inhibition, usual class: inhibitors; 340,000 compounds, 1.3% hits; also: % is scaled to controls: 0 for no effect and ±100 for the full control effect
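Homogeneous kinetic assay of primer extension and strand displacement by 10 nM Pol beta, preincubated 15 min at room temperature with compound before 50 nM substrate (final) was added. Read at 0 and 10 min; four-parameter Hill fit.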
FEN1 inhibitor = human FEN1 inhibition; Potency, µM (highest dose often 114 µM), for inactives: at the highest dose activity change, negative = inhibition, most hits filed as inhibitors; Recombinant FEN1 flap cleavage, fluorescence, 15 min; 390,000 compounds, 0.35% hits; P39748; also: % is scaled to controls: 0 for no effect and ±100 for the full control effect; nearly all actives have a fitted effect of over 65% in size
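Concentration–response screening of FEN1 (10 nM): 15 min compound preincubation at room temperature, reaction started with 50 nM substrate and read at 0 and 15 min. Corrected, normalized data were fitted by a four-parameter Hill equation.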
* marks the source's active call; other numbers are inactive results; i = inactive; ? = inconclusive; . = no result shown; [ ] = remark or other dose. Most compounds without a hit are left out; they make up all but 2.4% or so of the library. Calls follow the shape of the dose curve; as a rule, active = well fitted curve in the direction sought with a large enough effect; inconclusive = small, poorly fitted or top-dose-only effect, or another doubt; inactive = no such curve, though single readings can be large; an effect the other way counts as inactive or inconclusive. Potency is read from the fitted curve at half-maximal effect.

SMILES | PGK inhibitor | Pol kappa inh | POLH inh | POLI inh | Pol beta inh | FEN1 inhibitor
O=C(Nc1ccc2nc(-c3ccccc3)[nH]c2c1)c1cccs1 | -7% | -16% | -3% | -8% | -30% | -17%
COc1ccc(OC)c(NC(=O)c2c(NCc3ccc(C)o3)sc3c2CCC(C)C3)c1 (configuration not stated) | i | -11%[60.1 µM] | -9% | -14% | ? | -22%
COc1ccc(S(=O)(=O)/N=C2/NC(=O)/C(=C\c3ccco3)S2)cc1 | -4% | ? | 18µM* | ? | 25µM* | 2%
CC12CCC(C(N)=O)(c3nc4ccccc4nc31)C2(C)C (configuration not stated) | -8% | 1% | -5% | -9% | 89µM* | -1%
CC(=O)c1coc2c1cc(O)c1ccccc12 | 4% | -3% | -10% | 6% | 0% | -8%
Cc1cc(O)c(C=O)c2c1C(=O)Oc1c(COC(=O)/C=C/C(=O)O)c(O)c(C(=O)O)c(C)c1O2 | . | 3.5µM* | . | . | . | .
O=C(O)c1cc(O)c2c(c1)[C@H]([C@H]1c3cc(C(=O)O)cc(O)c3C(=O)c3c(O[C@@H]4OC(CO)C(O)C(O)C4O)cccc31)c1cccc(O[C@@H]3OC(CO)C(O)C(O)C3O)c1C2=O (some centres not stated) | . | 0.89µM* | . | . | . | .
NC(C(=O)O)C(CC(=O)O)c1ccc(Cl)cc1 (configuration not stated) | . | 3%[19.4 µM] | . | . | . | .
Cc1cc2nc(-c3cccnc3SCC(=O)NCc3ccco3)[nH]c2cc1C | -12% | -3% | -19% | 7% | 50µM* | -18%
COc1ccc(CNC(=O)c2cc(-c3ccc(C)c(C)c3)n[nH]2)cc1 | 10% | 6% | -8% | 34% | 8% | 1%
CC1=C/C(=C(/c2ccc(O)c(C)c2)c2ccccc2S(=O)(=O)O)C=CC1=O | -10% | -20% | -17% | ? | . | ?
COc1ccc(C(=O)COC(=O)c2ccc3c(c2)OCO3)c(OC)c1 | -5% | ? | ? | 79µM* | . | -19%
O=C(CSc1ccc(-c2cccs2)nn1)Nc1cccc(F)c1 | -1% | -7% | -8% | -3% | -5% | -10%
Cc1sc2nc3ccc(NCc4ccco4)nn3c(=O)c2c1C | -4% | -36% | ? | ? | ? | -2%
Cc1ccc(N=Cc2cccc(O)c2O)c(C)c1 | . | 20µM* | . | 3.5µM* | 10µM* | 4.5µM*
CC[n+]1c(/C=C(\C)OC)sc2ccccc21 | 10% | -4% | -6% | 11% | 9% | 6%
CC1CCN(C2=C(NS(=O)(=O)c3ccccc3)C(=O)c3ccccc3C2=O)CC1 | -5% | -19% | -15% | ? | ? | ?
COc1ccc(NC(=O)/C(C#N)=C\c2ccc(Br)o2)cc1 | -24% | 79µM* | ? | 10µM* | ? | -34%
CN(C)S(=O)(=O)c1ccc(NC(=O)Cc2ccc(S(=O)(=O)N3CCOCC3)s2)cc1 | -16% | ? | 56µM* | ? | ? | 10%
O=C(O)c1ccc(-n2ncc3c2/C(=C\c2cccc([N+](=O)[O-])c2)CC3)cc1 | -12% | -11% | ? | ? | . | 7%
Cc1ccccc1NC(=O)c1sc2nc3c(c(-c4ccco4)c2c1N)CCC3 | -4% | -20% | ? | ? | 16% | 11%
C/C(=N\OCC(=O)OC(C)C(=O)Nc1ccc(C)c(S(=O)(=O)N2CCOCC2)c1)c1ccc2c(c1)OCO2 (configuration not stated) | -2% | -17% | 56µM* | ? | . | 11%
COc1cc2nc(N3CCCN(C)CC3)nc(NC3CCN(Cc4ccccc4)CC3)c2cc1OC | . | ? | . | -11% | . | 18µM*
O=C(Cc1n[nH]c(=O)[nH]c1=O)N/N=C/c1cccc(Cl)c1 | -5% | ? | -15% | 89µM* | 0% | -3%
COC(=O)CSc1cc(C)nc2ccc(OC)cc12 | -7% | -3% | -13% | 7% | 5% | -6%
COc1ccc(CNC(=O)C2CCN(S(=O)(=O)Cc3ccccc3)CC2)cc1 | -9% | -1% | -11% | 7% | 14µM* | 2%
C#CCOCCOCCOCCNc1nc(N2CCN(C(=O)CCCCCCCCCCNC(=O)Cn3cc(C[C@@H](C)O)nn3)CC2)nc(N2CCN(C(=O)CCCCCCCCCCNC(=O)[C@H](CCCCN)n3cc(C[C@@H](C)CC)nn3)CC2)n1 | -8% | -2% | ? | ? | . | 50µM*
Cc1ccnc(N/C=C(\C#N)c2nc(-c3cccc(Br)c3)cs2)c1 | -12% | -4% | -21% | ? | 35µM* | ?
